“And” between values parts separate entries of the source, which are not always exact repeats. Equal entries are not always repeated. The source made the active and inactive calls. The calls were made as follows: active = hit-call score of the fitted dose curve at least 0.9, where 1 is the maximum; inactive = score below 0.9.
test: CCTE_Shafer_MEA_acute_per_network_burst_electrodes_number_mean: CCTE's Neural Acute Assay for Mean Number of Electrodes in a Network Burst, Shafer Lab (AID 2284021);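 also: curves fitted for decreases only so hits reduce electrodes per burst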
Procedure: CCTE_Shafer_MEA_acute assay is conducted using Axion Biosystems 48 well microelectrode array (MEA) plates and Maestro recording system. Each well of the MEA plate contains a grid of 16 microelectrodes embedded in the culture surface. Electrically active cells, such as neurons, can be cultured over the electrodes, and electrical activity in these cells can be recorded extracellularly. The spontaneous firing of neurons is captured from each electrode on a microsecond timescale providing both temporally and spatially precise data. […] The CCTE_Shafer_MEA_acute assay uses primary cultures of rat cortical neurons. As these cultures mature over time, neural networks develop functional activity and form cohesive networks in which electrical activity can be highly coordinated. Baseline 40-minute recordings are made on days post-plating 13 or 15, followed by a secondary 40-minute recording after chemical exposure.CCTE_Shafer_MEA_acute_per_network_burst_electrodes_number_mean is a component of the CCTE_Shafer_MEA_acute assay. It measures the average number of electrodes with activity during a network burst (a temporally-clustered group of action potential firing across multiple electrodes) in a recording in a microelectrode array (MEA) using Axion Biosystems Maestro 768 channel amplifier with the AxIS adaptive spike detector. The recordings before and after chemical treatment are used to calculate a percent change in the mean number of electrodes participating in network bursts in each well.Data from the assay component CCTE_Shafer_MEA_acute_per_network_burst_electrodes_number_mean was analyzed into 1 assay endpoint. This assay endpoint, CCTE_Shafer_MEA_acute_per_network_burst_electrodes_number_mean, was analyzed in the negative analysis fitting direction relative to DMSO as the negative control and baseline of activity. Using a type of functional reporter, gain or loss-of-signal activity can be used to understand electrical activity.
Spontaneous activity in the cortical cultures was recorded using an Axion Biosystems Maestro 768 channel amplifier and Axion Integrated Studios (AxIS) v1.8 (or later) software. The amplifier recorded from all channels simultaneously (gain = 1200 x; sampling rate = 12.5 kHz/channel): raw signals were filtered with a Butterworth band-pass filter (300-5000 Hz), which filters out slower local field potentials leaving only fast potentials, i.e., "spikes", arising from extracellular currents associated with action potentials (Pine 2006; Wheeler and Nam 2011). On-line spike detection of filtered signals was conducted with the AxIS adaptive spike detector, using a threshold of 8x the root mean squared (rms) noise on each channel. Any electrodes with rms noise levels greater than 5 uV were grounded (e.g., no data were recorded). Once grounded, an electrode was grounded for the duration of the experiment. All recordings were conducted at 37 C. Wells were deemed usable if on the day of the exposure >/= 10 electrodes were active (defined as >/= 5 spikes/min). On DIV 13 or 15, a minimum of three wells from one cortical culture preparation were treated with each compound (0.03-40 uM). Prior to recording baseline activity, each mwMEA plate was placed in the Maestro at 37 C and allowed to sit for 20 min while firing rates stabilized. Baseline activity (40 min) was recorded before the addition of each compound. An additional 40 min of spontaneous activity was recorded in the presence of each compound. Changes in network parameters relative to baseline were assessed following compound treatment.

SMILES | AC50 | outcome
CCOP(=S)(OCC)Oc1ccc2c(C)c(Cl)c(=O)oc2c1 | 4.12 µM (active) | 
COP(=O)(NC(C)=O)SC (centres undefined) |  | inactive
COP(=O)(OC)C(O)C(Cl)(Cl)Cl (centres undefined) |  | inactive
CC(C)N(C(=O)SCC(Cl)=C(Cl)Cl)C(C)C | 11.5 µM (active) and 5.51 µM (active) | 
C[N+]1(C)CCCCC1 |  | inactive
O=[N+]([O-])c1cc(C(F)(F)F)c(Cl)c([N+](=O)[O-])c1Nc1ncc(C(F)(F)F)cc1Cl | 0.481 µM (active) | 
COc1cc(OC)nc(Sc2cccc(Cl)c2C(=O)O)n1 |  | inactive
CCOP(=O)(NC(C)C)Oc1ccc(SC)c(C)c1 (centres undefined) |  | inactive
Nc1c(Cl)cc([N+](=O)[O-])cc1Cl | 20 µM (active) | 
CC1=NNC(=O)N(/N=C/c2cccnc2)C1 |  | inactive
CON=C(C(=O)OC)c1ccccc1CON=C(C)c1cccc(C(F)(F)F)c1 | 13.5 µM (active) | 
CN(C)NC(=O)CCC(=O)O |  | inactive
FC(F)C(F)(F)OCC(Cn1cncn1)c1ccc(Cl)cc1Cl (centres undefined) |  | inactive
N#CSCSC#N |  | inactive
CCCOCC(=Nc1ccc(Cl)cc1C(F)(F)F)n1ccnc1 |  | inactive
CC(COc1ccc(Oc2ccccc2)cc1)Oc1ccccn1 (centres undefined) | 20 µM (active) | 
CC(C)=CC1C(C(=O)OCN2C(=O)C3=C(CCCC3)C2=O)C1(C)C (centres undefined) |  | inactive

SMILES | AC50 | outcome
CCOP(=S)(Oc1cnc(C(C)(C)C)nc1)OC(C)C (centres undefined) | 20 µM (active) | 
Cc1ccn2nc(S(=O)(=O)Nc3c(F)cccc3F)nc2n1 |  | inactive
CCc1cnc(C2=NC(C)(C(C)C)C(=O)N2)c(C(=O)O)c1 (centres undefined) |  | inactive
C[Si](Cn1cncn1)(c1ccc(F)cc1)c1ccc(F)cc1 |  | inactive
CN1COCN(Cc2cnc(Cl)s2)C1=N[N+](=O)[O-] |  | inactive
CNC(=O)ON=C(SC)C(=O)N(C)C |  | inactive
CC[C@H](C)[C@H]1O[C@]2(C=C[C@@H]1C)C[C@@H]1C[C@@H](C/C=C(\C)[C@@H](O[C@H]3C[C@H](OC)[C@@H](O[C@H]4C[C@H](OC)[C@@H](NC)[C@H](C)O4)[C@H](C)O3)[C@@H](C)/C=C/C=C3\CO[C@@H]4[C@H](O)C(C)=C[C@@H](C(=O)O1)[C@]34O)O2 | 615 nM (active) and 8.88 µM (active) | 
C=C(C)[C@H]1Cc2c(ccc3c2O[C@@H]2COc4cc(OC)c(OC)cc4[C@@H]2C3=O)O1 |  | inactive
O=C(O)c1cc(Oc2ccc(C(F)(F)F)cc2Cl)ccc1[N+](=O)[O-] |  | inactive
CC(C)[C@H](C(=O)O[C@H](C#N)c1cccc(Oc2ccccc2)c1)c1ccc(Cl)cc1 | 0.0691 µM (active) | 
CCOC(=O)CC(SP(=O)(OC)OC)C(=O)OCC (centres undefined) |  | inactive
CSC1=N[C@@](C)(c2ccccc2)C(=O)N1Nc1ccccc1 |  | inactive
CCOP(=S)(OCC)SCCSCC | 2.98 µM (active) | 
CN(C)[C@@H]1C(=O)C(C(N)=O)=C(O)[C@@]2(O)C(=O)C3=C(O)c4c(O)cccc4[C@@](C)(O)[C@H]3[C@H](O)[C@@H]12 |  | inactive
C#CCC1=C(C)C(OC(=O)C2C(C=C(C)C)C2(C)C)CC1=O (centres undefined) | 5.78 µM (active) | 
CC(=NC#N)N(C)Cc1ccc(Cl)nc1 |  | inactive
CCc1cccc(C)c1N(C(=O)CCl)C(C)COC (centres undefined) | 5.76 µM (active) | 

Reference: PubChem BioAssay (EPA / NIEHS)
